24 molecules from PubChem BioAssay (NCATS) can be followed below.

Where “and” joins values, the source holds several entries; their conditions need not be identical. Equal entries are not always repeated. Records with an inconclusive call do not appear. The source holds several records for some structures; these can differ, active in one and inactive in another. Calls of active or inactive are those of the source. Unless noted, calls follow the shape of the dose curve; as a rule, active = well fitted curve in the direction sought with a large enough effect; inconclusive = small, poorly fitted or top-dose-only effect, or another doubt; inactive = no such curve, though single readings can be large; an effect the other way counts as inactive or inconclusive.

For test [1], the target named is Calcium and integrin-binding protein 1 (Homo sapiens) (UniProt Q99828). Briefly: Primary qHTS for Identification of Calcium Integrin Binding Protein 1 (CIB1) Competitor (AID 1508620).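 Also: GST tagged CIB1 binding a fluorescein labelled alphaIIb integrin peptide tracer; top concentration of the series differs between compounds; % is scaled to controls: 0 for no effect and ±100 for the full control effect.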 In a few lines:
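Fluorescence polarization competition: GST-tagged CIB1 (1 uM final) preincubated with compound 15 min at room temperature, then FITC-labelled alphaIIb peptide (100 nM final) added. After 15 min at room temperature, polarization read at Ex 480/Em 540.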
On the technique in general: In qHTS, concentration-response curves come from the screen itself.

Test [2] can be described thus: Primary qHTS for small molecule stabilizers of the endoplasmic reticulum resident proteome: Secreted ER Calcium Modulated Protein (SERCaMP) assay (AID 1508630). Also: % is scaled to controls: 0 for no effect and ±100 for the full control effect. In a few lines: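 The SH-SY5Y reporter protocol was run at 3 concentrations up to 38.3 uM (primary) or 11 concentrations (follow-up): 16 h compound, 100 nM thapsigargin for 4 h, then extracellular luciferase luminescence.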

Test [3] is described as follows: A High-Content qHTS Against Drug Library for the Identification of Small Molecules that Inhibit DYT1 Early Onset Primary Dystonia-Associated Cell Pathology (AID 1645839; calls by dose curve; also: potency is read from the fitted curve at half-maximal effect). The procedure, abridged: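 Cells were seeded and left for 24 h, then dosed with compound alongside tetracycline induction of mutant EGFP-TorsinA. They were incubated for 48 h, fixed in 4% paraformaldehyde, permeabilized and imaged for mislocalization (%pathology) and cell count.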

For test [4], the target named is Cytochrome P450 2D6 (Homo sapiens) (UniProt P10635). The test can be described thus: Cytochrome P450 family 2 subfamily D member 6 (CYP2D6) small molecule antagonists: luciferase biochemical (cell-free) qHTS assay (AID 1645840; active = well fitted curve in the direction sought with a large enough effect in the repeat runs; an effect the other way counts as inactive or inconclusive; also: nearly all actives have a fitted effect of over 55% in size; also: potency is read from the fitted curve at half-maximal effect). The procedure, abridged: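 P450-Glo CYP2D6 system: proluciferin substrate converted by enzyme to luciferin, read by luminescence proportional to activity. Enzyme-substrate mix with compound 10 min at room temperature, then NADPH regeneration 1 h before detection reagent.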

Test [5] has as its target Cytochrome P450 2C9 (Homo sapiens) (UniProt P11712). Briefly: Cytochrome P450 family 2 subfamily C member 9 (CYP2C9) small molecule antagonists: luciferase biochemical (cell-free) qHTS assay (AID 1645842; active = well fitted curve in the direction sought with a large enough effect in the repeat runs; an effect the other way counts as inactive or inconclusive; also: nearly all actives have a fitted effect of over 55% in size; also: potency is read from the fitted curve at half-maximal effect). The procedure, abridged:
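P450-Glo CYP2C9 system: proluciferin substrate with enzyme in mix containing 0.4% BSA, 10 min at room temperature, then NADPH regeneration solution added and incubated 1 h at 37C. Detection reagent stopped reaction; luminescence read after 20 min as RLU.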

Test [6] in a line: Primary qHTS for inhibitors of nuclear receptor binding SET domain protein 2 (NSD2) in an isogenic RCH-ACV NSD2 p.E1099K mutant (9B) (AID 1645876). Also: nearly all actives have a fitted effect of over 70% in size. Also: potency is read from the fitted curve at half-maximal effect.
Test [7] in a line: Primary qHTS for inhibitors of nuclear receptor binding SET domain protein 2 (NSD2) in an RCH-ACV wild type WT cells (2C) (AID 1645877). Also: nearly all actives have a fitted effect of over 70% in size. Also: potency is read from the fitted curve at half-maximal effect.
The nature of test [8]: Counterscreen qHTS for small molecule stabilizers of the endoplasmic reticulum resident proteome: GLuc-NoTag assay (AID 1508627). Also: potency is read from the fitted curve at half-maximal effect. In a few lines:
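Counterscreen line: SH-SY5Y-GLuc-NoTag. Seed, 5 h; compound, 19 h; thapsigargin 100 nM, 4 h; 37C/5% CO2. Readout: secreted GLuc luminescence, coelenterazine 0.07x final, no lysis.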

Test [9] in a line: Cell Viability qHTS for small molecule stabilizers of the endoplasmic reticulum resident proteome (AID 1508629).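 Also: compound exposure about 46 h in total before the viability read.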 Also: potency is read from the fitted curve at half-maximal effect.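 As to max response: human SH-SY5Y neuroblastoma cells carrying the GLuc-SERCaMP reporter; % is scaled to controls: 0 for no effect and ±100 for the full control effect.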 The following applies: cell viability counter-screen, 100 nM thapsigargin for final 4 h.
The nature of test [10]: Confirmatory qHTS for small molecule stabilizers of the endoplasmic reticulum resident proteome: Secreted ER Calcium Modulated Protein (SERCaMP) assay (AID 1508628). Also: potency is read from the fitted curve at half-maximal effect; nearly all actives have a fitted effect of over 40% in size. In a few lines:
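Reporter secretion upon ER calcium depletion (100 nM thapsigargin, 4 h, 37C) is measured as medium luminescence with coelenterazine, after 16 h compound pretreatment of SH-SY5Y-GLuc-SERCaMP cells; primary at three concentrations up to 38.3 uM, follow-up at 11 (up to 76.6 uM).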

A further test deals with Papain (Carica papaya) (UniProt P00784). Briefly: Primary qHTS assay for inhibitors of the protease papain (AID 1645873).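 Also: papain turnover of Z-FR-AMC read as the AMC fluorescence gain over 10 min; series mostly up to about 50 µM; % is scaled to controls: 0 for no effect and ±100 for the full control effect.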
For test [11], the target named is N-terminal Xaa-Pro-Lys N-methyltransferase 1 (Homo sapiens) (UniProt Q9BV86). Briefly: Confirmatory qHTS for Inhibitors of N-terminal methyltransferase 1 (NTMT1): MTaseGlo Assay (AID 1645874). Also: nearly all actives have a fitted effect of over 65% in size. Also: potency is read from the fitted curve at half-maximal effect. In a few lines: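 MTase-Glo luminescence measured SAH formed by 125 nM NTMT1 from 100 uM SAM and 1 uM SPKRIA peptide over 30 min at room temperature, following 15 min compound preincubation. Percent inhibition against no-enzyme and DMSO controls gave 4-parameter Hill fits.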

Test [12] deals with Cytochrome P450 3A4 (Homo sapiens) (UniProt P08684). The test can be described thus: Cytochrome P450 family 3 subfamily A member 4 (CYP3A4) small molecule antagonists: luciferase qHTS assay (AID 1645841; active = well fitted curve in the direction sought with a large enough effect in the repeat runs; an effect the other way counts as inactive or inconclusive; also: nearly all actives have a fitted effect of over 45% in size). The procedure, abridged: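 P450-Glo CYP3A4 enzyme with proluciferin substrate preincubated 10 min with compound at room temperature, then NADPH regeneration 1 h. Luciferin detection reagent added for 20 min; luminescence recorded. Ketoconazole positive control.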

The target in test [13] is Rap guanine nucleotide exchange factor 3 (Homo sapiens) (UniProt O95398). Briefly: Confirmatory qHTS for antagonist of cAMP-regulated guanine nucleotide exchange factor 3 (EPAC1) (AID 1645880).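 Also: plate controls were DMSO only for no effect and full effect of the ATA control for full effect; nearly all actives have a fitted effect of over 55% in size.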 In a few lines: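 Released BODIPY-GDP fluoresces less than Rap1-bound BODIPY-GDP; the signal is followed at 480/540 nm at 5-min intervals over 30 min, after 5 min at room temperature. Reactions contain 100 nM EPAC1, 250 nM RAP1B-BODIPY-GDP and 50 uM GDP; results are normalized to ATA and DMSO.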

The target is the same in test [14]. Briefly: Confirmatory qHTS for agonist of cAMP-regulated guanine nucleotide exchange factor 3 (EPAC1) (AID 1645881).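 Also: EPAC1 catalysed release of BODIPY-GDP from Rap1B seen as fluorescence loss; 100% = effect of cAMP agonist control; nearly all actives have a fitted effect of over 75% in size.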
Test [15] has as its target Rap guanine nucleotide exchange factor 4 (Homo sapiens) (UniProt Q8WZA2). Briefly: Confirmatory qHTS for agonist of cAMP-regulated guanine nucleotide exchange factor 4 (EPAC2) (AID 1645884).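 Also: nucleotide exchange releases bodipy-GDP from Rap1 and this lowers its fluorescence; % is scaled to controls: 0 for no effect and ±100 for the full control effect; nearly all actives have a fitted effect of over 65% in size.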

Cytochrome P450 2C9 (Homo sapiens), sequence (P11712 whole entry, looked up): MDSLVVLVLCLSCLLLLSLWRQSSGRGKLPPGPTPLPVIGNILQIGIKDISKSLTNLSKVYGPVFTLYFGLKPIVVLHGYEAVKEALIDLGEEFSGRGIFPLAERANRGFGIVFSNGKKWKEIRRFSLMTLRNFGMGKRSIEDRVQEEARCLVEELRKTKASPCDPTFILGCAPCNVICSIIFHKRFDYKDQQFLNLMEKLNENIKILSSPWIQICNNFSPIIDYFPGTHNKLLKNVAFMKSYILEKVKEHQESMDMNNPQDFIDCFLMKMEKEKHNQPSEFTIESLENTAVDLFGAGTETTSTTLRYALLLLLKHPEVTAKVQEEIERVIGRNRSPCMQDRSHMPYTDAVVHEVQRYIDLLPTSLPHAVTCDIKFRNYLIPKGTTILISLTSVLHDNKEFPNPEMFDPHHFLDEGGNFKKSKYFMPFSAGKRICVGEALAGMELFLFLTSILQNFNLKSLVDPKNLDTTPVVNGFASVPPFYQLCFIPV
Cytochrome P450 3A4 (Homo sapiens), sequence (P08684 whole entry, looked up): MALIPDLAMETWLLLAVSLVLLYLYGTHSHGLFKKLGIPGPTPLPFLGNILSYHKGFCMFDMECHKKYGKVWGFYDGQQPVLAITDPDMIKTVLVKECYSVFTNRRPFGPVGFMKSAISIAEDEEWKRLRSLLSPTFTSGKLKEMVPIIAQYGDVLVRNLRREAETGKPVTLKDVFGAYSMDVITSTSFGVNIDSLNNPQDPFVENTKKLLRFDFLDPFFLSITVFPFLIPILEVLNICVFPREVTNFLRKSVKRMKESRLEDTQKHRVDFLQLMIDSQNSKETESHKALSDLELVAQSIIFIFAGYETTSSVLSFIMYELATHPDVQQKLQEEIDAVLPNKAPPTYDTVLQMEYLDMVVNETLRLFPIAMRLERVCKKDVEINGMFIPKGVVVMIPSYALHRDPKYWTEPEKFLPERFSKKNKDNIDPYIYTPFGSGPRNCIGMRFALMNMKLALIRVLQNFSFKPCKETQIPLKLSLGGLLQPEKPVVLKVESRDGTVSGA
N-terminal Xaa-Pro-Lys N-methyltransferase 1 (Homo sapiens), sequence (Q9BV86 whole entry, looked up): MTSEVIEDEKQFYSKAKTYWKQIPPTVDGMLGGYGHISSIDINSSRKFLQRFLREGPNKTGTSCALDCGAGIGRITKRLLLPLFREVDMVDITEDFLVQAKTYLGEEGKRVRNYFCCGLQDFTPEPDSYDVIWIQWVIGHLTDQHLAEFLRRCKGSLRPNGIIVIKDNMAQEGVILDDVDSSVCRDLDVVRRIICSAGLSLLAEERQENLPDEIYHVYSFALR
Calcium and integrin-binding protein 1 (Homo sapiens), sequence (Q99828 whole entry, looked up): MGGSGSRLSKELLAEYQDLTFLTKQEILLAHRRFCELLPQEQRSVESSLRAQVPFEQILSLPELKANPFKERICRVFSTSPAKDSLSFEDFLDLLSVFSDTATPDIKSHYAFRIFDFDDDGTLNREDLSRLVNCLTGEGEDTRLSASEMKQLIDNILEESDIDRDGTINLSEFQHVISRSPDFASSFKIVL
Cytochrome P450 2D6 (Homo sapiens), sequence (P10635 whole entry, looked up): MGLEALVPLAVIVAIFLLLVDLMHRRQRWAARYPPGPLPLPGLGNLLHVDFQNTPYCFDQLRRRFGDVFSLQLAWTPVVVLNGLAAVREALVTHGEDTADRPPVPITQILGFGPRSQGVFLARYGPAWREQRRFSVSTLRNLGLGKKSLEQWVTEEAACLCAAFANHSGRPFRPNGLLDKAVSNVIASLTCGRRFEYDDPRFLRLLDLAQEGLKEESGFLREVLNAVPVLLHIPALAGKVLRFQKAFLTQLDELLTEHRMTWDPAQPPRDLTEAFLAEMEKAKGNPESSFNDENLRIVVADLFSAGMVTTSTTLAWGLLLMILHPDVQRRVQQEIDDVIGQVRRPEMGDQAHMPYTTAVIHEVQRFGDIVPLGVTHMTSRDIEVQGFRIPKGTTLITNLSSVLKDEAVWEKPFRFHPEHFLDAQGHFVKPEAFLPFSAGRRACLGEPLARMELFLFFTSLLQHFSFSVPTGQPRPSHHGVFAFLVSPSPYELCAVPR
Rap guanine nucleotide exchange factor 3 (Homo sapiens), sequence (O95398 whole entry, looked up): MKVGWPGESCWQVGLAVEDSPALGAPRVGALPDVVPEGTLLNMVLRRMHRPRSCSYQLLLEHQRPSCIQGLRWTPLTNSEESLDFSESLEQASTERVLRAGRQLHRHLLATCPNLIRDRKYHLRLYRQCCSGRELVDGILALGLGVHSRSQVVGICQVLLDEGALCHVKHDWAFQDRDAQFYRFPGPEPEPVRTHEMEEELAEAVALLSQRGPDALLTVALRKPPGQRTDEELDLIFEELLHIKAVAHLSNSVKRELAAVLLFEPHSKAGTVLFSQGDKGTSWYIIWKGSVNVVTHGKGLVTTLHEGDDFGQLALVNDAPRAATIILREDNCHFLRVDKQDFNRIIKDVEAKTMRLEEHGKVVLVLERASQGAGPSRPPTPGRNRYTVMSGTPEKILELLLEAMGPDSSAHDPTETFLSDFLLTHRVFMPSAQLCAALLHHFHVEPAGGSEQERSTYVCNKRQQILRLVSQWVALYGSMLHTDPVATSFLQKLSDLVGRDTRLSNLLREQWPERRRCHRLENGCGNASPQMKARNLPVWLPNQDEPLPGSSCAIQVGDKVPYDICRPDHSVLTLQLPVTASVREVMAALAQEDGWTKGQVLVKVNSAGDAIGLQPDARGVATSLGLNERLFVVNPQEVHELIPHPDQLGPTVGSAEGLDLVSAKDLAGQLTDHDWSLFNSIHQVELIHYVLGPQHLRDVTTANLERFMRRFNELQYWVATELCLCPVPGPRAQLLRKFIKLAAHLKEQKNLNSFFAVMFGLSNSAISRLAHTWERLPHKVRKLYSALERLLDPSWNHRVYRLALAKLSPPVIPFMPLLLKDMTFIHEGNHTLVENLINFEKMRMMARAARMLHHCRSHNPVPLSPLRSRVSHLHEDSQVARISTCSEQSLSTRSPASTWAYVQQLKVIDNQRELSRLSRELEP
Rap guanine nucleotide exchange factor 4 (Homo sapiens), sequence (Q8WZA2 whole entry, looked up): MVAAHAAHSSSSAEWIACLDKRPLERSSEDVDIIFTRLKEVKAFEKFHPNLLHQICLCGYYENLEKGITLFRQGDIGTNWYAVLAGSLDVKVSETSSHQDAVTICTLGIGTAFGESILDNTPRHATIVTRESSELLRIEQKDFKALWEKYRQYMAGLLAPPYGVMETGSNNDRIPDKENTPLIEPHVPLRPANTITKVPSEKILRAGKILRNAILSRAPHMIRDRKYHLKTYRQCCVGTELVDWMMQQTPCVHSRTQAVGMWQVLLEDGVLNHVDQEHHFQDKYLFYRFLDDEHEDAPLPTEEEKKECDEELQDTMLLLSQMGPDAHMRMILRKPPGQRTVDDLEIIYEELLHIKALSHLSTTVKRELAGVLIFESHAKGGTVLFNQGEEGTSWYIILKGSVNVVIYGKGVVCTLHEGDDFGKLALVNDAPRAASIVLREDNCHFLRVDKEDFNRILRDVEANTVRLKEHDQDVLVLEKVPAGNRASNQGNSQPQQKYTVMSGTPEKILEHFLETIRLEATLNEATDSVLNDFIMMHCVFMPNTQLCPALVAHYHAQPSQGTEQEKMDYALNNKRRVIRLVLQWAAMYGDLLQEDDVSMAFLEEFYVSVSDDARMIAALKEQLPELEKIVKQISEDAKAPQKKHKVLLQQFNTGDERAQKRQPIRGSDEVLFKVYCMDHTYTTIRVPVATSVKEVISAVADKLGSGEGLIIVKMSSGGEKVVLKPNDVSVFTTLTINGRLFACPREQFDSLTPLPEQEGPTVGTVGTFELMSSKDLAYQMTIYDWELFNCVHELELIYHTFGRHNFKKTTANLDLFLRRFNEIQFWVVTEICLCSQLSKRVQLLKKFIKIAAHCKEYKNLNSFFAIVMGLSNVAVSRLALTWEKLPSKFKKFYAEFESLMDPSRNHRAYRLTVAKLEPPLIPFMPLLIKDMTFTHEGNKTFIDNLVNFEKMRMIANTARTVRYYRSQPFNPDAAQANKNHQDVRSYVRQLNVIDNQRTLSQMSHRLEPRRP
Papain (Carica papaya), sequence (P00784 whole entry, looked up): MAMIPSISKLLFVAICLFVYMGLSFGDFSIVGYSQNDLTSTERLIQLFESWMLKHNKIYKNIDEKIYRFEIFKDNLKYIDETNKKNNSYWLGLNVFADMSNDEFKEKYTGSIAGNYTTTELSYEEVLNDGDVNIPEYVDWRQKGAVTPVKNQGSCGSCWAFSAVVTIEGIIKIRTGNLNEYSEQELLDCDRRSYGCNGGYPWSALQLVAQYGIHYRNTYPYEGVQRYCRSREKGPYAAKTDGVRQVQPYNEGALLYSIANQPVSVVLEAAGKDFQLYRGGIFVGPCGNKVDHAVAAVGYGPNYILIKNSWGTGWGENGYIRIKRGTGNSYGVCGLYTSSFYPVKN

Regarding `COc1cc2c(N3CCN(C(=O)Nc4ccc(OC(C)C)cc4)CC3)ncnc2cc1OCCCN1CCCCC1`, the Potency entry in [1], in [2], in test [3] and in test [5] was “inactive” throughout. Besides, the Potency is 12.3 µM (active) in [4]; 18.8 µM (active) and 25.8 µM (active) and 16.6 µM (active) in [6]; 13.3 µM (active) and 23 µM (active) and 16.6 µM (active) in [7].

Regarding `CC1(C)CCC(C)(C)c2cc(NC(=O)c3ccc(C(=O)O)cc3)ccc21`, the Potency result in test [1], in [8], in test [2], in test [4] and in [5] was “inactive” throughout.

`Cc1cccc(C)c1OCC(=O)N[C@@H](Cc1ccccc1)[C@@H](O)C[C@H](Cc1ccccc1)NC(=O)[C@H](C(C)C)N1CCCNC1=O`: the Potency entry in [1] is “inactive”. Also, the Potency in [8] is 39.8 µM (active); in [4] it was 13.8 µM (active); in test [5], 17.4 µM (active). In test [9], the max response is -5.9% (inactive).

On to `CCCCC(CC)COC(=O)C(C#N)=C(c1ccccc1)c1ccccc1` (configuration not stated), for which the Potency result in [1], in test [2], in test [3] and in test [7] was “inactive” each time. Besides, the Potency in test [4] was 1.23 µM (active) and 3.38 µM (active); in test [5] it was 1.1 µM (active) and 3.01 µM (active); in test [6] it was 21.1 µM (active) and inactive.

Consider `Cc1cc(O)c2c(c1)C(=O)c1cc(O)cc(O)c1C2=O`, for which the Potency result (in test [1]; with Papain (Carica papaya); in test [6]; in test [7]) was “inactive” throughout. For the same molecule, the Potency in [10] is 14.1 µM (active); in test [11] it was 30.8 µM (active).

In the case of `S=c1nc[nH]c2nc[nH]c12`, the Potency result in [1], in [2], in test [3], in test [4] and in [11] was “inactive” throughout. Further, the Potency in [5] was 19.5 µM (active); in test [6] it was 944 nM (active) and 2.63 µM (active); in test [7], 668 nM (active) and 1.66 µM (active).

With `CC1=C(C(=O)O)N2C(=O)[C@@H](NC(=O)[C@H](N)C3=CCC=CC3)[C@H]2SC1`, the Potency entry in [1], in test [2], in [3], in test [4], in test [5] and in test [6] was “inactive” throughout.

On to `COCCCN1CCC(NC(=O)c2cc(Cl)c(N)c3c2OCC3)CC1`, for which the Potency result in [1], in test [2], in [3], in test [6] and in test [7] was “inactive” throughout. Besides, the Potency in [4] was 3.47 µM (active); in test [5], 2.45 µM (active).

For `O=C(OC1C[C@H]2CC[C@@H](C1)[N+]21CCCC1)C(O)(c1ccccc1)c1ccccc1` (some centres not stated), the Potency entry in [1], in test [2], in test [3] and in test [5] was “inactive” each time. Besides, the Potency in test [4] was 6.17 µM (active). In addition, the outcome in test [12] was inactive.

Turning to `CN(C)C(=O)COC(=O)Cc1ccc(OC(=O)c2ccc(N=C(N)N)cc2)cc1`, the Potency result in test [1], in [2], in test [3], in test [4], in test [5] and in test [6] was “inactive” throughout. Also, the Potency result in test [7] was “inactive”.

For the molecule `NC(=O)Cc1cccc(C(=O)c2ccccc2)c1N`, the Potency entry in [1], in [2], in test [3], in test [4] and in test [5] was “inactive” each time.

On to `N=C(N)c1ccc2cc(OC(=O)c3ccc(N=C(N)N)cc3)ccc2c1`, for which the Potency result in test [1], in test [2], in [3], in test [4], in test [5] and in test [6] was “inactive” throughout. Further, the Potency result in test [7] is “inactive”.

On to `CC(C)[C@H](N)C(=O)OCCOCn1cnc2c(=O)[nH]c(N)nc21`, for which the Potency entry in [1], in test [2], in [3], in test [4], in test [5] and in [6] was “inactive” in each case. Further, the Potency entry in test [7] was “inactive”.

In the case of `CC(C)Oc1ccc2c(=O)c(-c3ccccc3)coc2c1`, the Potency entry in test [1], in [2], in [3], in test [4], in [6] and in test [7] was “inactive” in each case. Moreover, in [5], the Potency is 13.8 µM (active) and 21.9 µM (active).

For the molecule `COc1cc(Nc2c(C#N)cnc3cc(OCCCN4CCN(C)CC4)c(OC)cc23)c(Cl)cc1Cl`, the Potency entry in test [1], in test [2], in test [4] and in test [5] was “inactive” each time. Moreover, the Potency in [3] is 10 µM (active); in test [11], 15.8 µM (active); in [6], 596 nM (active) and 1.63 µM (active) and 1.32 µM (active); in test [7], 531 nM (active) and 1.63 µM (active) and 1.48 µM (active). In addition, the molecule was called inactive in test [12].

On to `COC(=O)C1=C(C)NC(C)=C(C(=O)OCCCN2CCC(c3ccccc3)(c3ccccc3)CC2)C1c1cccc([N+](=O)[O-])c1` (configuration not stated), for which the Potency entry in test [1], in [2] and in test [13] was “inactive” throughout. Besides, the Potency was 39.8 µM (active) in test [8]; 28.2 µM (active) in test [9]; 7.42 µM (active) and 7.5 µM (active) in test [6]; 6.61 µM (active) and 5.96 µM (active) in [7]. For the same molecule, the call in [14] and in test [15] was inactive.

Turning to `Cc1ccc(C)c(OCCCC(C)(C)C(=O)O)c1`, the Potency result in test [1], in test [2], in test [3], in test [4], in test [6] and in test [7] was “inactive” in each case. Also, the outcome in test [12] was inactive.

Consider `CC(C)c1nc(CN(C)C(=O)N[C@H](C(=O)N[C@@H](Cc2ccccc2)C[C@H](O)[C@H](Cc2ccccc2)NC(=O)OCc2cncs2)C(C)C)cs1`, for which the Potency entry in [1] and in test [2] was “inactive” in each case.

Take `Cc1c(C(=O)NN2CCCCC2)nn(-c2ccc(Cl)cc2Cl)c1-c1ccc(Cl)cc1`: the Potency entry in [1] and in test [2] was “inactive” each time.

For the molecule `O=C(NC(Cc1cc(=O)[nH]c2ccccc12)C(=O)O)c1ccc(Cl)cc1` (configuration not stated), the Potency entry in [1], in [2], in [3], in [4], in [5] and in [6] was “inactive” each time. In test [7], the Potency result is “inactive”.

For `C=CCc1cc(OC)c(O)c(C(=O)NCCO)c1`, the Potency result in [1], in test [2], in test [3], in test [4] and in test [5] was “inactive” each time.

Regarding `N=C(N=C(N)N)N1CCOCC1`, the Potency entry in [1], in test [2], in test [3], in test [4], in test [5] and in test [6] was “inactive” in each case. Moreover, the Potency entry in test [7] was “inactive”.

For the molecule `OC(CN1CCN(c2cccc(Cl)c2)CC1)C(c1ccccc1)c1ccccc1` (configuration not stated), the Potency result in [1] and in test [2] was “inactive” throughout.

Consider `Clc1ccc(C(Cn2ccnc2)OCc2ccc(Sc3ccccc3)cc2)c(Cl)c1` (configuration not stated), for which the Potency entry in test [1], in test [2] and in [3] was “inactive” each time. The Potency in [4] is 0.155 µM (active); in [5] it was 2.75 µM (active); in test [6] it was 18.6 µM (active); in test [7] it was 16.6 µM (active).
